PubChem BioAssay (EPA / NIEHS)
Calls of active or inactive are those of the source. Rule for the calls: active = hit-call score of the fitted dose curve at least 0.9, where 1 is the maximum; inactive = score below 0.9.

Assay: ATG_CMV_CIS: Attagene CIS-FACTORIAL HepG2 Assay for human CMV (Internal Marker) (AID 2282928);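 note: endpoint acts as a background internal control marker rather than a target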
Settings: HepG2 CMV promoter reporter, transcription factor profiling; actives raise or lower the signal
In short: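 Readout: fluorescent reporter cDNA fragments separated by capillary electrophoresis after RT-PCR and HpaI cut. Cells: HepG2 carrying transfected cis-promoter reporter constructs, dosed 24 h. Endpoint serves as background internal-marker control, fit bidirectionally versus DMSO.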

**Q.** With `Cc1cc(=O)oc2cc(O)ccc12` as the compound, how does the outcome read?
**A.** inactive

**Q.** With `Clc1ccc2c(Cl)ccnc2c1` as the compound, how does the AC50 read?
**A.** 57.3 µM (active)

**Q.** For `CCCCCCCCCCCCCC[n+]1ccccc1`, which outcome is on record?
**A.** inactive

**Q.** With `O=C(C=C(O)C(F)(F)F)C(F)(F)F` as the compound, how does the outcome read?
**A.** inactive

**Q.** For `Cc1cccc2c1ccc1ccccc12`, which outcome is on record?
**A.** inactive

**Q.** With `CCCCCCCCC1CCC(=O)O1` (stereo not drawn) as the compound, how does the outcome read?
**A.** inactive

**Q.** Which outcome does the source give for `c1ccc(CNc2ncnc3c2ncn3C2CCCCO2)cc1` (stereo not drawn) here?
**A.** inactive

**Q.** Which outcome does the source give for `CCOC(OCC)C(=O)c1ccccc1` here?
**A.** inactive

**Q.** Which outcome does the source give for `C[N+](C)(CCCNS(=O)(=O)CCC(F)(F)C(F)(F)C(F)(F)C(F)(F)C(F)(F)C(F)(F)F)CC(=O)[O-]` here?
**A.** inactive

**Q.** Which outcome does the source give for `Nc1ccn([C@@H]2O[C@H](CO)[C@@H](O)C2O)c(=O)n1` (stereo partly drawn) here?
**A.** inactive

**Q.** With `CC(C)(C)C1CCCCC1O` (stereo not drawn) as the compound, how does the outcome read?
**A.** inactive

**Q.** Which outcome does the source give for `Cc1cncc(C)c1` here?
**A.** inactive

**Q.** With `CC(=O)CC(C)C` as the compound, how does the outcome read?
**A.** inactive
